In all, about 310,000 compounds went through this assay and about 14,000 (4.5%) showed an effect of 50% or more. Effects have a minus sign here. Shown is part of a subset that was picked to be rich in strong results.
target: human ether-à-go-go-related gene (hERG) potassium channel (human, UniProt Q12809); experiment: primary screen, population patch clamp on CHO cells stably expressing hERG; higher = less effect of the substance
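Further: peak tail current of the secondary pulse compared with the same well before compound.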

Sequence of human ether-à-go-go-related gene (hERG) potassium channel (Q12809 whole entry, looked up): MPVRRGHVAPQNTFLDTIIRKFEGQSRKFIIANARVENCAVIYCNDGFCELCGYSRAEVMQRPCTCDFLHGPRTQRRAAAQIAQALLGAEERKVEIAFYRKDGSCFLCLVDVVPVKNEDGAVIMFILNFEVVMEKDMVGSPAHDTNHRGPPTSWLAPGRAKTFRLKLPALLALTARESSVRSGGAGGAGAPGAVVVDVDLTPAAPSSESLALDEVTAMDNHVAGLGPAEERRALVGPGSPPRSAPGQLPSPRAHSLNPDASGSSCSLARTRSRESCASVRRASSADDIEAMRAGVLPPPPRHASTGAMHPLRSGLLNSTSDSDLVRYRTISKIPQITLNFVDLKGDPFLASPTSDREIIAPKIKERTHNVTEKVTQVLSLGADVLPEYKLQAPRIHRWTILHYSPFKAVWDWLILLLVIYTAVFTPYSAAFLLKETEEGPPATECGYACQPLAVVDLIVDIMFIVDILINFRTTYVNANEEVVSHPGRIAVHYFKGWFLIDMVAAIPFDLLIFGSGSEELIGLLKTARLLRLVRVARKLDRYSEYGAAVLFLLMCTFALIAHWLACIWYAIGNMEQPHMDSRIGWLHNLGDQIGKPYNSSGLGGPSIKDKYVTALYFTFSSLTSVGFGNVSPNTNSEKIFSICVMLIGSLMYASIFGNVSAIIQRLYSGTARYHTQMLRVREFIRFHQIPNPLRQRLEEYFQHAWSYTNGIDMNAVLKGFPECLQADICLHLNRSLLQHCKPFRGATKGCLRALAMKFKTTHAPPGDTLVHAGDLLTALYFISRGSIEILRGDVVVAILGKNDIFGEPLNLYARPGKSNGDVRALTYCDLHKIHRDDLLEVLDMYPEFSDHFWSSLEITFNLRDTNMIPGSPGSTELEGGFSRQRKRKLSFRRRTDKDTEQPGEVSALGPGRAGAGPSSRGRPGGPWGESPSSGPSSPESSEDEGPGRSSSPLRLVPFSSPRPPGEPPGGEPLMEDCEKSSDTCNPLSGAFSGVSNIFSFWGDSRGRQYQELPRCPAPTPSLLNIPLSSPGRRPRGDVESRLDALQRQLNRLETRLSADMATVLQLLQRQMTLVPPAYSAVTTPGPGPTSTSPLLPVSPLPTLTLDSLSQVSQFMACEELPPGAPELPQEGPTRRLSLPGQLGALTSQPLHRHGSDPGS

SMILES	hERG current change (%, negative = inhibition) at 10uM [%]
CC1(C)CC(OC(=O)c2ccccc2)CC(C)(C)N1	9.14
CN(CCC1CCOCC1)C(=O)C1CCC(=O)N(CCc2ccc(Cl)cc2)C1 (stereo not drawn)	-62
CCn1c(Cc2c(C)[nH]c3ccccc23)nnc1SCC(N)=O	13.4
CCOc1ccc2ncc(S(=O)(=O)c3ccccc3)c(N3CCN(c4ccccc4)CC3)c2c1	-2.21
COc1ccc(CCNC(=O)CSCc2ccc([N+](=O)[O-])cc2)cc1OC	-37.5
O=C(Nc1ccccc1N1CCN(C(=O)c2ccccc2)CC1)c1ccco1	-74.2
CCOC(=O)C1=CN(c2cccc(F)c2)C=C(C(=O)OCC)C1c1cc(OC)c(O)c([N+](=O)[O-])c1	-3.91
Cc1ccc(C)c(SCC(=O)Nc2cccnc2Cl)c1	0.545
Cc1ccc(NC(=O)OCc2cncs2)cc1	2.29
CCCCSc1nnc(CNC(=O)C23CC4CC(CC(C4)C2)C3)n1Cc1ccccc1	-29.7
COc1ccc(N2CC(C(=O)Nc3nc(-c4ccccc4)c(C(C)=O)s3)CC2=O)c(OC)c1 (stereo not drawn)	-0.242
COc1ccc(C(CNC(=O)c2oc3ccc(Cl)cc3c2C)N2CCCCC2)cc1 (stereo not drawn)	-25.9
CCNC(=S)NC1CC2CCCC(C1)N2CCc1ccccc1 (stereo not drawn)	-48.7
N#CCC(=O)NNC(=S)NC(=O)C(c1ccccc1)c1ccccc1	5.41
CCC(C)(C)NC(=O)C(c1ccccc1)N(Cc1cccs1)C(=O)Cn1nnc2ccccc21 (stereo not drawn)	7.58
Cc1ccc(C(=O)N/C(=C/c2ccc(-c3ccc(Br)cc3)o2)C(=O)NC2CCS(=O)(=O)C2)cc1 (stereo not drawn)	-6.35
COc1ccc(C2=NS(=O)(=O)N(C)C(C(=O)Nc3ccc(F)cc3F)=C2)cc1	10.1
Cc1ccc(C(=O)O/N=C(\N)Cc2ccc([N+](=O)[O-])cc2)c(Cl)c1	-46.3
Cc1c(/C=N/NC(N)=O)c2ccccn2c1C(=O)c1ccncc1.Cl	-54.9
COc1ccccc1NC(=O)CSc1nnc(C2CCCCC2)n1N	5.54
COc1cccc(C(=O)NCCCNC(=O)c2cccc(OC)c2)c1	1.43
O=C(NCCN1CCOCC1)c1cccc(Cl)c1	-1.9
CCN1CCC2(CC1)N=C(c1ccc(F)cc1)C(=S)N2C(=O)c1ccc(C(C)(C)C)cc1	-10.8
O=C(c1ccc2nc(N3CCOCC3)sc2c1)N1CCC(Cc2ccccc2)CC1	-63.2

Reference: paper PMC4336329 (PLoS ONE, 2015)
